KDM5B inhibitor: blocks human KDM5B histone demethylase activity; Q9UGL1; 2.6% of 220,000 active; Potency, µM (top dose mostly 57.7 µM), most hits filed as inhibitors; KDM5B demethylase, FDH-coupled NADH fluorescence (FDH is formaldehyde dehydrogenase); AID 1347165; further: nearly all actives have a fitted effect of over 70% in size
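KDM5BΔAP (200 nM final) in 50 mM HEPES pH 7.5, 0.01% Tween-20 was preincubated 10 min at RT with compound over a concentration range. Substrate mix (H3K4me3 12.5 µM, α-KG 25 µM, Fe²⁺, ascorbate, NAD⁺, FDH) was added, and NADH fluorescence change over 30 min gave dose-response curves.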
SNCA expr inhib: reduces expression of the alpha-synuclein gene | HEK-293 SNCA-luciferase knock-in, luminescence, 24 h | Potency, µM (titrated, usually from 57.2 µM), hits mostly inhibitors | 0.17% of 140,000 active | AID 1671194; further: nearly all actives have a fitted effect of over 45% in size
SNCA viab count: counter-screen for SNCA expression inhibitors: cell viability; Potency, µM (doses to about 57.1 µM), hits mostly cytotoxic; HEK-293-SNCA-luc viability, GF-AFC fluorescence, 24 h; AID 1671193; 0.12% of 150,000 active; further: nearly all actives have a fitted effect of over 30% in size
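HEK-293-SNCA-luc cells (1500/well) plated 24 h, then exposed 24 h to a dilution series; GF-AFC added 30 min at 37C, fluorescence 405/540 nm; normalised to medium-only and DMSO wells, Hill fit.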
IP6K1 inhibitor: IP6K1 kinase inhibition; IP6K1 kinase, ADP-Glo luminescence, 2 h; hits give low values; Q92551; 0.81% of 140,000 active; activity change, % (series mostly up to about 58 µM); in the data active means activity change below about -25%
Target sequence (Q92551 whole entry, looked up): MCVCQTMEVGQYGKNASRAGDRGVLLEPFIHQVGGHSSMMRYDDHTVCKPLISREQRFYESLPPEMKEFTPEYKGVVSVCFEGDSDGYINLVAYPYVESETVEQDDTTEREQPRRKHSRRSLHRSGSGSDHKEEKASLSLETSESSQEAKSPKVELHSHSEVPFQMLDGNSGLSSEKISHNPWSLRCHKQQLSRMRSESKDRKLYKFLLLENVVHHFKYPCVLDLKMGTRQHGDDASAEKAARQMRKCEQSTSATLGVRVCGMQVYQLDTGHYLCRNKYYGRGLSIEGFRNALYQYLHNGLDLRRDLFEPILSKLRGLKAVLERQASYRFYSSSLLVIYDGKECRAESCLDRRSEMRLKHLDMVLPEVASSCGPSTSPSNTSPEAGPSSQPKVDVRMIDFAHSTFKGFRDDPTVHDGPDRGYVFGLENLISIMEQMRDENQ
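ADP-Glo luminescence measures ADP made by human IP6K1 during a 2 h RT reaction with ATP/IP6 (mix at 1.3 mM/130 uM); top library doses 57.5 and 19.1 uM final.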
Hits are given with their value; ! = repeats disagree; [ ] = remark or other dose. Shown are actives, neighbours in structure and some others; about 2.8% of the full set was active somewhere. Unless noted, the call rests on the fitted dose curve; in most records, active means well fitted curve in the direction sought with a large enough effect; inconclusive means small, poorly fitted or top-dose-only effect, or another doubt; inactive means no such curve, though single readings can be large; an effect the other way counts as inactive or inconclusive.

What do the screens show for `O=C(C1COc2ccccc2O1)N(Cc1cccnc1)c1nc2c(F)cccc2s1` (configuration not stated)?
KDM5B inhibitor: inactive; SNCA expr inhib: inactive; SNCA viab count: inactive; IP6K1 inhibitor: inactive

What do the screens show for `N#Cc1ccc(CN2C[C@@H]3C(=O)N(CCN4CCc5ccccc5C4)C(=O)[C@@H]3C2)cc1`?
KDM5B inhibitor: 25µM; SNCA expr inhib: inactive; SNCA viab count: inactive; IP6K1 inhibitor: inactive

Results for O=C(c1ccc2cccnc2c1O)N1CCCC(CCc2ccccc2F)C1 (configuration not stated) ?
KDM5B inhibitor: 11.2µM; SNCA expr inhib: inconclusive; SNCA viab count: inactive; IP6K1 inhibitor: inactive

Results for CCCn1cc(-c2ccnc(NC3CCN(Cc4cccnc4)CC3)n2)c(C)n1 ?
KDM5B inhibitor: 32µM; SNCA expr inhib: inconclusive; SNCA viab count: inconclusive; IP6K1 inhibitor: inactive

What do the screens show for `Cc1cc(C)cc(NC(=O)N2CCC(Oc3ncccc3C(=O)N(C)C)C2)c1` (configuration not stated)?
KDM5B inhibitor: inactive; SNCA expr inhib: inactive; SNCA viab count: inactive; IP6K1 inhibitor: inactive

How did Cc1cccc(-c2ncc(CN(C)Cc3cccc4ncccc34)cn2)c1 do in these assays?
KDM5B inhibitor: inactive; SNCA expr inhib: inactive; SNCA viab count: inactive; IP6K1 inhibitor: inactive

What do the screens show for `Cc1cc(C(=O)N[C@@H]2CCOC[C@H]2OCC(=O)O)sc1-c1ccccc1`?
KDM5B inhibitor: 25µM; SNCA expr inhib: inactive; SNCA viab count: inactive; IP6K1 inhibitor: inactive

How did COc1cc(-c2nc3cnccn3c2Nc2ccc(C(C)C)cc2)ccc1O do in these assays?
KDM5B inhibitor: inconclusive; SNCA expr inhib: inactive; SNCA viab count: inconclusive; IP6K1 inhibitor: inactive

How did Cc1ccc(C2SCc3cc(C)c(C)cc3CS2)c(O)c1 do in these assays?
KDM5B inhibitor: inactive

What do the screens show for `COc1ccc2[nH]c(=O)c(CCC(=O)N3CCCC3)cc2c1`?
KDM5B inhibitor: inconclusive; SNCA expr inhib: inactive; SNCA viab count: inactive; IP6K1 inhibitor: inactive

Results for CCNC(=O)O[C@@H]1CO[C@H]2[C@@H]1OC[C@@H]2Nc1nccc(-c2cccs2)n1 ?
KDM5B inhibitor: 28.2µM; SNCA expr inhib: inactive; SNCA viab count: inactive; IP6K1 inhibitor: inactive

How did COC(=O)[C@@H]1Cc2c([nH]c3ccccc23)[C@H]2C[C@@H](NCCNC(C)=O)C[C@@H](c3ccccc3)N21 do in these assays?
KDM5B inhibitor: 8.91µM; SNCA expr inhib: inactive; SNCA viab count: inactive; IP6K1 inhibitor: inactive

What do the screens show for `O=C(Cc1c[nH]c2ccccc12)N1CCC(c2nc(CCOCC3CCCC3)no2)C1` (configuration not stated)?
KDM5B inhibitor: inactive; SNCA expr inhib: 20µM; SNCA viab count: inactive[12.5 µM]; IP6K1 inhibitor: inactive

How did COc1ccc2c(c1)c(CN1CCOCCNC(=O)CC1)cn2C(C)C do in these assays?
KDM5B inhibitor: 20µM; SNCA expr inhib: inactive; SNCA viab count: inactive; IP6K1 inhibitor: inactive

How did Cc1ccccc1-c1onc(C)c1C(=O)NCc1cc(F)cc(F)c1 do in these assays?
KDM5B inhibitor: inactive; SNCA expr inhib: inactive; SNCA viab count: inactive; IP6K1 inhibitor: inactive

What do the screens show for `CCC(C(=O)N1CCN(c2ccccc2)CC1)n1nc(C)n2c(cc3sccc32)c1=O` (configuration not stated)?
KDM5B inhibitor: inactive; SNCA expr inhib: inactive; SNCA viab count: inactive; IP6K1 inhibitor: inactive

Results for c1ccc(Nc2cc3c(cn2)CN(Cc2ccccn2)CCN3)cc1 ?
KDM5B inhibitor: 32µM; SNCA expr inhib: inactive; SNCA viab count: inactive; IP6K1 inhibitor: inactive

How did CN1CCN(c2ccc(-c3nccc4c(=O)cc(N5CCOCC5)oc34)cn2)CC1 do in these assays?
KDM5B inhibitor: inconclusive; SNCA expr inhib: inactive; SNCA viab count: inactive; IP6K1 inhibitor: inactive

Results for CC1=C[C@@H](CO)[C@H](C(C)C)C[C@H]1Cc1nnc(-c2ccc(N(C)C)cc2)o1 ?
KDM5B inhibitor: 32µM; SNCA expr inhib: inactive; SNCA viab count: inactive; IP6K1 inhibitor: inactive

How did COCCn1ccc2c(C3=CCOCC3)nc(-c3ccc4c(c3)CNC4=O)cc21 do in these assays?
KDM5B inhibitor: 11µM; SNCA expr inhib: inactive; SNCA viab count: inactive; IP6K1 inhibitor: inactive

How did Cc1ccc(CN2CC[C@H](CNC(=O)C3CC3)[C@H](N(C)C)C2)s1 do in these assays?
KDM5B inhibitor: inactive; SNCA expr inhib: inactive; SNCA viab count: inactive[12.5 µM]; IP6K1 inhibitor: inactive

How did CCN(CC)c1cc(CCC(=O)NCCc2ccccn2)ccn1 do in these assays?
KDM5B inhibitor: inconclusive; SNCA expr inhib: inactive; SNCA viab count: inactive; IP6K1 inhibitor: inactive

Results for Cc1ccc(Cl)cc1N1CCN(CC(=O)NC2CCCC2)CC1 ?
KDM5B inhibitor: inactive

Results for Cc1cc(CNC(=O)c2cc(-c3ccco3)nc3c(Cl)cccc23)no1 ?
KDM5B inhibitor: 28µM; SNCA expr inhib: inactive; SNCA viab count: inactive; IP6K1 inhibitor: inactive

What do the screens show for `COc1ccc(-c2ccc(=O)n(CC(=O)N3CCC(Cc4ccccc4)CC3)n2)c(F)c1`?
KDM5B inhibitor: inactive

How did CC(C)Cc1nc2nccc(-c3ccncc3)n2n1 do in these assays?
KDM5B inhibitor: 28µM; SNCA expr inhib: inactive; SNCA viab count: inactive; IP6K1 inhibitor: inactive

Results for COc1ccc(Cl)cc1C(C(=O)O)N1CCCN(c2ncccn2)CC1 (configuration not stated) ?
KDM5B inhibitor: 28µM; SNCA expr inhib: inactive; SNCA viab count: inactive; IP6K1 inhibitor: inactive

What do the screens show for `COc1cc(-c2ccnc3nc(C(C)C)nn23)cc(OC)c1OC`?
KDM5B inhibitor: inconclusive; SNCA expr inhib: inactive; SNCA viab count: inactive; IP6K1 inhibitor: inactive

What do the screens show for `Cn1ncc2c(C(=O)N3CCCC3)cc(-c3ccc([S+](C)(=O)[O-])cc3)nc21`?
KDM5B inhibitor: 89.1µM; SNCA expr inhib: inactive; SNCA viab count: inactive; IP6K1 inhibitor: inactive

What do the screens show for `COc1ccc(-c2cc(N3CCC(NC(=O)c4ccc5cc[nH]c5c4)CC3)n[nH]2)cc1`?
KDM5B inhibitor: 28µM; SNCA expr inhib: inactive; SNCA viab count: inactive; IP6K1 inhibitor: inactive

What do the screens show for `CCc1cccc(NC(=O)c2cc3n(n2)CC(c2ccc4c(c2)OCO4)OC3)c1` (configuration not stated)?
KDM5B inhibitor: inconclusive; SNCA expr inhib: inactive; SNCA viab count: inconclusive; IP6K1 inhibitor: inactive

How did O=C(NC1CC1)c1cccn2nccc12 do in these assays?
KDM5B inhibitor: 35µM; SNCA expr inhib: inconclusive; SNCA viab count: inactive; IP6K1 inhibitor: inactive

Results for COc1ccc(-c2cnc(NC(=O)Cc3ccc(F)cc3)c3c2CCO3)cn1 ?
KDM5B inhibitor: inconclusive; SNCA expr inhib: inactive; SNCA viab count: inactive; IP6K1 inhibitor: inactive

Results for O=C(NCC(F)(F)F)c1cc(Br)cn2ccnc12 ?
KDM5B inhibitor: 35µM; SNCA expr inhib: inactive; SNCA viab count: inactive; IP6K1 inhibitor: inactive

What do the screens show for `Cc1c(-c2ccccc2F)[nH]c2ccc(CNC(=O)C3CCNC3)cc12` (configuration not stated)?
KDM5B inhibitor: 28µM; SNCA expr inhib: inactive; SNCA viab count: inactive; IP6K1 inhibitor: inactive

What do the screens show for `COc1ccc2[nH]c(=O)c(CCC(=O)NCCCN3CCCCC3C)cc2c1` (configuration not stated)?
KDM5B inhibitor: 28µM; SNCA expr inhib: inactive; SNCA viab count: inactive; IP6K1 inhibitor: inactive

How did COCCNC(=O)C1(C)CN(Cc2ccccc2)Cc2ccc(NCC(C)C)nc21 (configuration not stated) do in these assays?
KDM5B inhibitor: inconclusive; SNCA expr inhib: inconclusive; SNCA viab count: inconclusive; IP6K1 inhibitor: inactive

What do the screens show for `CCCOCCNC(=O)c1c(C)noc1-c1ccc2c(c1)OCO2`?
KDM5B inhibitor: 28.2µM; SNCA expr inhib: inactive; SNCA viab count: inactive; IP6K1 inhibitor: inactive

Screening data: PubChem, National Center for Advancing Translational Sciences (NCATS)
